Here are results for 40 molecules from PubChem BioAssay (NCATS).

Records with an inconclusive call do not appear. Activity calls are given as the source filed them. The call rests on the fitted dose curve; in most records, active means well fitted cell-killing curve with a large enough effect; inconclusive means small, poorly fitted or top-dose-only effect; inactive means flat fitted curve, though single readings scatter.

A short description of the first assay: Cell Viability - LYMP2-011 (AID 969).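 Further: cells exposed to compound for 24 hours; 0% = DMSO only and full inhibition = 92 µM tetraoctylammonium bromide; nearly all actives have a fitted effect of over 60% in size.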 The settings on record: LYMP2-011 lymphoblastoid cells viability; series mostly up to 92.2 µM; viability change, negative = cytotoxic: at the top concentration. The method, boiled down:
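Luminescent ATP read-out (CellTiter-Glo, 30 min RT) after 24 hr compound exposure at 37 C in human lymphoblastoid cells, 2500 cells/well. Decreasing ATP indicates cytotoxicity; AC50 from standard Hill fit.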
For `CCNc1cc(O)ccc1C`, the “viability change, negative = cytotoxic” value was -0.877% (inactive).

`Cc1ccc(C(=O)O)cc1`: the “viability change, negative = cytotoxic” value was -1.99% (inactive).

Take `C=Cc1ccccn1`: the “viability change, negative = cytotoxic” value is 4.22% (inactive).

On to `CCCCC(=O)N(C)C`, for which the “viability change, negative = cytotoxic” value was -8.13% (inactive).

For the molecule `Nc1cc(S(=O)(=O)O)ccc1O`, the “viability change, negative = cytotoxic” value is -0.936% (inactive).

For `Cc1cccc2sc(N)nc12`, the “viability change, negative = cytotoxic” value is -0.538% (inactive).

With `CN(C)c1cccc(O)c1`, the “viability change, negative = cytotoxic” value was -3.23% (inactive).

As for `CC(=O)c1ccccn1`, the “viability change, negative = cytotoxic” value is -1.8% (inactive).

On to `O=P(O)(OCc1ccccc1)OCc1ccccc1`, for which the “viability change, negative = cytotoxic” value is 7.39% (inactive).

For the molecule `CC(N)CN` (stereo not drawn), the “viability change, negative = cytotoxic” value was -0.428% (inactive).

In the case of `OC1CCCC1`, the “viability change, negative = cytotoxic” value was 0.555% (inactive).

For the molecule `Cc1ccc(N(C)C)cc1`, the “viability change, negative = cytotoxic” value was 1.47% (inactive).

For the molecule `OCCO`, the “viability change, negative = cytotoxic” value is 0.331% (inactive).

`Cc1ccc2nc(-c3ccc(N)cc3)sc2c1S(=O)(=O)O`: the “viability change, negative = cytotoxic” value was -5.51% (inactive).

On to `CCOC(=O)OCC`, for which the “viability change, negative = cytotoxic” value is 3.43% (inactive).

For `Nc1cccc(C(F)(F)F)c1`, the “viability change, negative = cytotoxic” value was 0.856% (inactive).

Regarding `ClCCl`, the “viability change, negative = cytotoxic” value was 1.97% (inactive).

Take `CN(C)CCCCl`: the “viability change, negative = cytotoxic” value is -0.272% (inactive).

For the molecule `CC(=O)c1cccc([N+](=O)[O-])c1`, the “viability change, negative = cytotoxic” value was -3.82% (inactive).

Take `O=C(O)c1ccccc1Cl`: the “viability change, negative = cytotoxic” value is -5.53% (inactive).

`CSCCC=O`: the “viability change, negative = cytotoxic” value was -0.934% (inactive).

As to `C=C(C)OC(C)=O`, the “viability change, negative = cytotoxic” value is -2.95% (inactive).

As to `C1CCCC1`, the “viability change, negative = cytotoxic” value is -5.36% (inactive).

Take `CCCCCCCCC/C=C/CC1CC(=O)OC1=O` (stereo not drawn): the “viability change, negative = cytotoxic” value is -0.686% (inactive).

Consider `Cc1cc(C)cc(O)c1`, for which the “viability change, negative = cytotoxic” value was -0.553% (inactive).

Take `CCC(O)C(C)(C)C` (stereo not drawn): the “viability change, negative = cytotoxic” value was -3.49% (inactive).

Turning to `CCCCCCCCC`, the “viability change, negative = cytotoxic” value was 2.91% (inactive).

For the molecule `CCCCCCCCCCCCC1CO1` (stereo not drawn), the “viability change, negative = cytotoxic” value was -2.67% (inactive).

In the case of `Clc1ccc(Cl)c(Cl)c1Cl`, the “viability change, negative = cytotoxic” value was 5.89% (inactive).

In the case of `CC/C=C/C#N`, the “viability change, negative = cytotoxic” value was -1.76% (inactive).

Take `NC(=S)NNC(N)=S`: the “viability change, negative = cytotoxic” value is -0.793% (inactive).

In the case of `Cc1ccc(C(C)(C)C)cc1`, the “viability change, negative = cytotoxic” value was -3.05% (inactive).

For `O=Cc1cccc(Br)c1`, the “viability change, negative = cytotoxic” value was 2.15% (inactive).

`Cc1ccc(C)c(N)c1`: the “viability change, negative = cytotoxic” value is 4.68% (inactive).

Turning to `CC(C)c1ccccc1`, the “viability change, negative = cytotoxic” value was -2.08% (inactive).

The nature of the next assay: Cell Viability - LYMP2-013 (AID 970).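 Further: cells exposed to compound for 24 h at 37 °C; 0% = DMSO only and full inhibition = tetraoctylammonium bromide control; nearly all actives have a fitted effect of over 55% in size.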 The settings on record: LYMP2-013 lymphoblastoid cells viability; series mostly up to 92.2 µM; activity change, negative = cytotoxic: at the top concentration. The method in brief: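 CellTiter-Glo luminescence (cellular ATP) read after 30 min at RT. Cells: human lymphoblastoid line, 2500/well, 24 hr compound exposure at 37 C. Tetraoctylammonium bromide positive control; AC50 via standard Hill fit of qHTS titrations.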
With `CCN(C(=O)N(CC)c1ccccc1)c1ccccc1`, the “activity change, negative = cytotoxic” value is -5.74% (inactive).

For the molecule `CCNc1cc(O)ccc1C`, the “activity change, negative = cytotoxic” value was -0.874% (inactive).

As for `Cc1ccc(C(=O)O)cc1`, the “activity change, negative = cytotoxic” value is -8.78% (inactive).

In the case of `C=Cc1ccccn1`, the “activity change, negative = cytotoxic” value is 0.486% (inactive).

On to `CC(C)C(C)C`, for which the “activity change, negative = cytotoxic” value was -6.43% (inactive).

Regarding `CCCCC(=O)N(C)C`, the “activity change, negative = cytotoxic” value was -6.72% (inactive).

Regarding `Nc1cc(S(=O)(=O)O)ccc1O`, the “activity change, negative = cytotoxic” value was 1.18% (inactive).

With `O=C1OC(=O)c2c(Br)c(Br)c(Br)c(Br)c21`, the “activity change, negative = cytotoxic” value was -4.78% (inactive).

`Cc1cccc2sc(N)nc12`: the “activity change, negative = cytotoxic” value is -0.925% (inactive).

`CN(C)c1cccc(O)c1`: the “activity change, negative = cytotoxic” value is -6.59% (inactive).

In the case of `BrC(Br)C(Br)Br`, the “activity change, negative = cytotoxic” value is -7.95% (inactive).

For `CC(=O)c1ccccn1`, the “activity change, negative = cytotoxic” value is 2.79% (inactive).

With `O=P(O)(OCc1ccccc1)OCc1ccccc1`, the “activity change, negative = cytotoxic” value is -0.523% (inactive).

Turning to `CC(N)CN` (stereo not drawn), the “activity change, negative = cytotoxic” value is 2.55% (inactive).

Turning to `OC1CCCC1`, the “activity change, negative = cytotoxic” value was -2.84% (inactive).

As for `Cc1ccc(N(C)C)cc1`, the “activity change, negative = cytotoxic” value was -7.07% (inactive).

As for `OCCO`, the “activity change, negative = cytotoxic” value was -2.6% (inactive).

Consider `Cc1ccc2nc(-c3ccc(N)cc3)sc2c1S(=O)(=O)O`, for which the “activity change, negative = cytotoxic” value was -6.03% (inactive).

Take `CCOC(=O)OCC`: the “activity change, negative = cytotoxic” value was -2.8% (inactive).

Take `Nc1cccc(C(F)(F)F)c1`: the “activity change, negative = cytotoxic” value is -3.83% (inactive).

With `ClCCl`, the “activity change, negative = cytotoxic” value was -1.36% (inactive).

For `CN(C)CCCCl`, the “activity change, negative = cytotoxic” value was -1.51% (inactive).

For `CC(=O)c1cccc([N+](=O)[O-])c1`, the “activity change, negative = cytotoxic” value was -4.62% (inactive).

Regarding `O=C(O)c1ccccc1Cl`, the “activity change, negative = cytotoxic” value is 1.72% (inactive).

As to `CSCCC=O`, the “activity change, negative = cytotoxic” value was 1.97% (inactive).

Regarding `C=C(C)OC(C)=O`, the “activity change, negative = cytotoxic” value was 1.63% (inactive).

For `C1CCCC1`, the “activity change, negative = cytotoxic” value was 0.887% (inactive).

In the case of `CCCCCCCCC/C=C/CC1CC(=O)OC1=O` (stereo not drawn), the “activity change, negative = cytotoxic” value is -2.19% (inactive).

As to `Cc1cc(C)cc(O)c1`, the “activity change, negative = cytotoxic” value was -7.97% (inactive).

In the case of `CCCCCCCCC`, the “activity change, negative = cytotoxic” value is 4.83% (inactive).

For `CCCCCCCCCCCCC1CO1` (stereo not drawn), the “activity change, negative = cytotoxic” value is -4.88% (inactive).

Take `CC(=O)c1nccs1`: the “activity change, negative = cytotoxic” value is 1.99% (inactive).

With `Clc1ccc(Cl)c(Cl)c1Cl`, the “activity change, negative = cytotoxic” value is -6.8% (inactive).

On to `CC/C=C/C#N`, for which the “activity change, negative = cytotoxic” value was -2.86% (inactive).

With `NC(=S)NNC(N)=S`, the “activity change, negative = cytotoxic” value was -5.29% (inactive).

Consider `O=Cc1cccc(Br)c1`, for which the “activity change, negative = cytotoxic” value is -2.85% (inactive).

Consider `Cc1ccc(C)c(N)c1`, for which the “activity change, negative = cytotoxic” value was -16.1% (inactive).

With `CC(C)c1ccccc1`, the “activity change, negative = cytotoxic” value was -4.83% (inactive).
